# Compound activity as filed in PubChem BioAssay.
# An excerpt weighted towards active compounds, which were near 2.3% of everything screened.
# FUS yeast rescue: qHTS for Suppressors of FUS Proteinopathy: Primary screen using FUS-linked yeast assay; S. cerevisiae FUS-expressing, growth rescue, OD600, 24 h; Potency, µM (highest dose often 76.6 µM), actives largely listed as activators; hit rate 0.24% among 390,000; AID 1347120, 2019;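 further: potency means the concentration at half of the fitted maximal effect; plate controls were DMSO vehicle for no effect and reference control for full effect; nearly all actives have a fitted effect of over 55% in size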
#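 Steps: raffinose overnight preculture; dilution to OD 0.005 in 2% galactose minimal medium; compound addition (concentration series); 24hr at 30C, 99% humidity; absorbance read at 600 nm.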
# TRPV1 PAM: HTS Assay for Compounds that Act as Potentiators of the Vanilloid Receptor 1 | hit rate 0.02% among 320,000 | TRPV1-expressing cells, Fluo-8 calcium influx, capsaicin EC20 potentiation | AID 540277, 2011 | potentiation, % at 8.33 µM | Transient receptor potential cation channel subfamily V member 1 (Homo sapiens), Q8NER1; in the data active means potentiation above about 80%; inconclusive means between about 30% and that limit; further: 0% is about no effect
# Target sequence (Q8NER1 whole entry, looked up): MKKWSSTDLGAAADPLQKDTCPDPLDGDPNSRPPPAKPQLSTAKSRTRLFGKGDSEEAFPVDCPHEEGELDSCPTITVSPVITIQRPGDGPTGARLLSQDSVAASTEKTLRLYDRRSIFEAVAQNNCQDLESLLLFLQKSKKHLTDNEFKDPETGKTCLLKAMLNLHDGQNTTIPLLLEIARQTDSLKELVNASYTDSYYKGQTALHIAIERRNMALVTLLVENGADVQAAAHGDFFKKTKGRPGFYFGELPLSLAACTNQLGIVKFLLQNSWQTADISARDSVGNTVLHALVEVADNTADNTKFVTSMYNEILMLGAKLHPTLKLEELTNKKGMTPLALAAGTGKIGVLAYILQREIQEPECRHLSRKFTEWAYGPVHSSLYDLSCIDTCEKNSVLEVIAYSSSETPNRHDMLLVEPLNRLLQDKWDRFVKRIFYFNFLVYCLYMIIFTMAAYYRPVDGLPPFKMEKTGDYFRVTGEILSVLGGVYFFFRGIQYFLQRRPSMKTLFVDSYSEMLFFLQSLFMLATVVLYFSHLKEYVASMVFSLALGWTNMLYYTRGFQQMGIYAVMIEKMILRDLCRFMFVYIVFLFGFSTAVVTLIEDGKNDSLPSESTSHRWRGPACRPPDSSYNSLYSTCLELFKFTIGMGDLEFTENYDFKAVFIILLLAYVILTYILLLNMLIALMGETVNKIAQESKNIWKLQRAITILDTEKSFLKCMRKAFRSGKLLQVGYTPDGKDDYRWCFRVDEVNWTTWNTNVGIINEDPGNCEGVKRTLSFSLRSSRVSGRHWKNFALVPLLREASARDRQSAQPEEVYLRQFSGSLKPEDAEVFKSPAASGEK
#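 TRPV1-expressing cells were cultured overnight at 35.5C and loaded with Fluo-8 calcium dye for 40 to 90 min at room temperature. After a 10 s baseline, compound was added and calcium influx was read kinetically for 3 min (ex 480/em 520 nm).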
# Giardia killer: Small Molecules that selectively kill Giardia lamblia: qHTS; Giardia lamblia trophozoite viability; activity change, % at 7.66 µM, hits read low; hit rate 0.15% among 340,000; in the data active means activity change below about -80%; inconclusive means between about -30% and that limit;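 further: parasites exposed to compound for two days anaerobically before the ATP read; on the % scale 0 is the no-effect control and ±100 the full control effect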
#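 Giardia trophozoites, 100 cells per well, were exposed to compounds for 48 hrs at 37 deg C under anaerobic conditions; viability was then read as ATP content by bioluminescence after 15-30 min at room temperature.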
# ELG1 repair inh: qHTS screen for small molecules that inhibit ELG1-dependent DNA repair in human embryonic kidney (HEK293T) cells expressing luciferase-tagged ELG1 | HEK293T ELG1-luciferase reporter, luminescence, 16 h; DNA damage induced by 5-fluorouridine | Potency, µM (highest dose often 46.1 µM), inactives show at the top dose activity change, negative = inhibition, usual class: inhibitors | hit rate 2.3% among 330,000 | AID 504467, 2011; further: potency means the concentration at half of the fitted maximal effect; on the % scale 0 is the no-effect control and ±100 the full control effect; nearly all actives have a fitted effect of over 55% in size
#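 Cells (2,000 per well) received 5-fluorouridine plus test compound or DMSO and were incubated 16 hr at 37 °C, 5% CO2. Luciferase activity was read by luminescence 30 min after ONE-Glo addition; signal suppression marked inhibition of damage-induced ELG1 function.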
# TRPV1 ag: HTS Assay for Compounds that Act as Agonists of the Vanilloid Receptor 1. TRPV1-expressing cells, Fluo-8 calcium influx, agonist mode. Transient receptor potential cation channel subfamily V member 1 (Homo sapiens), Q8NER1. hit rate 0.19% among 320,000. activation, % at 8.33 µM. AID 540275, 2011; in the data active means activation above about 80%; inconclusive means between about 30% and that limit; further: 0% is about no effect
#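 TRPV1-expressing cells were cultured overnight at 35.5C and loaded with Fluo-8 calcium dye for 40 to 90 min at room temperature. After a 10 s baseline, compound was added and calcium influx was read kinetically for 3 min (ex 480/em 520 nm).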
# An asterisk follows results filed as active; i = inactive; ? = inconclusive; nt = no result given. Unless noted, the call rests on the fitted dose curve; in most records, active means well fitted curve in the direction sought with a large enough effect; inconclusive means small, poorly fitted or top-dose-only effect, or another doubt; inactive means no such curve, though single readings can be large; an effect the other way counts as inactive or inconclusive.
SMILES,FUS yeast rescue,TRPV1 PAM,Giardia killer,ELG1 repair inh,TRPV1 ag
CCCc1cc(C(=O)N2CCCC(C(=O)c3ccc(Cl)cc3)C2)n(C)n1 (stereo not drawn),i,-17,0,-3%,17
O=c1[nH]c(CSc2nc3ccccc3[nH]2)nc2c1cnn2-c1ccccc1,i,6,9,12µM*,?
Cc1nn(-c2ccccc2)c(C)c1/C=N/NC(=O)CSc1nc2ccccc2c(=O)n1-c1ccc(Br)cc1,i,-48,0,-19%,-5
Cc1cc(C)cc(NC(=O)Cn2c3ncccc3c(=O)n2-c2ccc(C)c(C)c2)c1,i,nt,nt,nt,nt
c1cncc(CSc2nnc(-c3cccnc3)n2Cc2ccco2)c1,nt,7,nt,-1%,4
CC(C)Cc1nc(N2CCN(C(=O)C(C)C)CC2)c(C#N)c2c1CCC2,i,0,14,-10%,-1
O=C(NCc1ccc(Cl)cc1)c1ccc(CNS(=O)(=O)c2ccc(F)cc2)cc1,i,nt,nt,nt,nt
COc1ccc(-c2n[nH]c(C)c2-c2ccc(Cl)cc2)c(O)c1OC,i,-1,7,12µM*,5
CCN1C(=O)[C@H]2[C@@H](c3ccc(-c4ccc(Cl)c(Cl)c4)c(OC)c3)N3CCCC[C@@]3(C(=O)OC)[C@H]2C1=O,25µM*,nt,19,-19%,nt
O=c1c2sc3ccccc3c2n(Cc2cccc(F)c2)c(=O)n1Cc1ccccc1,i,nt,nt,nt,nt
CC(C)=CCOc1c2ccoc2c(OCC=C(C)C)c2oc(=O)ccc12,i,nt,12,23µM*,nt
CC(=O)Nc1ccc(NC2=C/C(=N/S(=O)(=O)c3cccs3)c3ccccc3C2=O)cc1,i,12,-13,1.6µM*,10
Cc1ccc(-n2ncc(C(=O)NCc3cccs3)c2C2CCN(C(=O)OC(C)(C)C)CC2)cc1C,20µM*,nt,nt,nt,nt
Cc1nn(-c2ccccc2)c(N2CCCC2)c1/C=N/NC(=O)c1cc2ccccc2cc1O,i,26,-7,?,4
COC(=O)c1sc(S(=O)(=O)NCc2cccs2)c(C(=O)OC)c1C,i,-5,4,15µM*,-3
Cc1ccc(Cn2c(=N)c(C(=O)NCC3CCCO3)cc3c(=O)n4cccc(C)c4nc32)cc1 (stereo not drawn),i,-11,-8,-2%,82*
COc1ccccc1N1CCN(CCCNC(=O)C2CCCN(c3ncnc4c3nc3n4CCCCC3)C2)CC1 (stereo not drawn),i,3,2,12µM*,0
O=C(Nc1ccc(F)cc1)N(Cc1ccco1)Cc1cc2cc3c(cc2[nH]c1=O)OCO3,i,-3,-7,23µM*,1
CN1/C(=C\C(=O)c2cncc(Br)c2)C(C)(C)c2ccccc21,i,-8,19,16µM*,26
Cc1ccc(Cl)cc1N1CCN(C(=O)CCCn2c(=O)c3cccn3c3cccnc32)CC1,?,9,10,?,-2
COc1ccc(-c2cc(-c3nc4ccccn4c3NCc3ccccc3)ccc2OC)cc1,i,nt,-3,2.3µM*,nt
COc1ccc(Cn2c(C(=O)O)c(CNCCc3ccccc3Cl)c3ccc(C)cc32)cc1,14µM*,nt,nt,nt,nt
Cn1c(=O)oc2cc(S(=O)(=O)N3CCCC(C(=O)N4CC=C(c5ccccc5)CC4)C3)ccc21 (stereo not drawn),nt,nt,nt,5.8µM*,nt
O=C(Nc1ccccc1)Nc1nnc(CSCc2ccccc2Cl)s1,nt,7,17,?,5
Cc1ccc(C(=O)Nc2ccccc2C(=O)NCc2ccco2)cc1,nt,nt,7,0%,nt
SMILES,FUS yeast rescue,TRPV1 PAM,Giardia killer,ELG1 repair inh,TRPV1 ag
C[C@H]1O[C@H](O[C@H]2[C@H](O[C@@H]3CC[C@@]4(C)C(CC[C@]5(C)C4CC=C4[C@@H]6CC(C)(C)CC[C@]6(C(=O)O[C@@H]6O[C@H](CO)[C@@H](O)[C@H](O)[C@H]6O)CC[C@]45C)C3(C)C)O[C@H](C(=O)O)[C@@H](O)[C@@H]2O)[C@@H](O)[C@@H](O)[C@@H]1O (stereo partly drawn),?,5,-26,27%,-3
COc1ccc(-n2nc([N+](=O)[O-])c(=NCCCN3CCCC3=O)n2O)cc1,i,3,-85*,?,-2
CC1CC(C)CN(S(=O)(=O)c2ccc(NC(=O)CN3C(=O)NC(C)(c4ccccc4)C3=O)cc2)C1 (stereo not drawn),nt,3,4,-8%,2
Cc1ccc(S(=O)(=O)N2CCC(C(=O)Nc3ccc(S(=O)(=O)N4CCOCC4)cc3)CC2)cc1,nt,nt,-6,nt,nt
COc1ccccc1N1CCN(C(=O)CSc2nc3ccccc3c(=O)n2CC2CCCO2)CC1 (stereo not drawn),i,14,12,23µM*,0
Cc1c(C(=O)N2CCN(c3ccccn3)CC2)oc2c1C(=O)CC(C)(C)C2,i,-24,11,?,?
CCC(C)Sc1ccc(-c2nc3ccc(C)cn3c2NCc2ccccc2)cc1OC (stereo not drawn),?,30,-1,?,88*
COc1cccc(NC(=O)N(CCC(C)C)C2CCN(C(C)C)CC2)c1,i,nt,nt,nt,nt
COC(=O)c1ccccc1NC(=O)c1cc2nc(-c3ccc(OC)cc3)cc(C(F)(F)F)n2n1,i,nt,nt,nt,nt
O=C(Oc1c(CN2CCOCC2)cc(Cl)c2cccnc12)c1ccccc1Cl,i,-8,-6,12µM*,20
Cc1ccc(C(=O)COC(=O)c2cccc(NC(=O)c3ccc([N+](=O)[O-])cc3[N+](=O)[O-])c2)cc1,?,9,-101*,?,6
Cn1c(CCc2nc3ccccc3[nH]2)nnc1SCC#N,i,1,22,21µM*,18
Clc1ccccc1CNc1ncnc2c1nc1n2CCCC1,i,nt,nt,nt,nt
O=C(NCC1CCOCC1)c1cc(COc2cccc(C(F)(F)F)c2)on1,i,-15,-21,16µM*,?
CS(=O)(=O)N1CCc2cc(-c3csc(NC(=O)C(c4ccccc4)c4ccccc4)n3)ccc21,i,0,7,10%,0
CC1=C(C(=O)NCc2ccccc2C)C2(CCCCC2)OC1=O,i,nt,nt,nt,nt
Cc1ccc(S(=O)(=O)N2CCOCC2)cc1NC(=O)COc1ccccc1Cc1ccccc1,i,nt,-10,8.2µM*,nt
Cc1ccc(Cl)cc1-n1ncc2c(N3CCN(Cc4ccccc4)CC3)ncnc21,i,nt,nt,nt,nt
CCOC(=O)c1c(C)[nH]c(C)c1S(=O)(=O)N1CCCC(C(=O)N2CCN(c3ccccc3)CC2)C1 (stereo not drawn),i,nt,nt,nt,nt
COc1ccc(N(C)S(=O)(=O)c2cccc(C(=O)Nc3cccc(C(=O)NC4CC4)c3)c2)cc1,nt,-11,1,21µM*,?
Cc1cc2c(cc1S(=O)(=O)CCC(=O)N1CCCC(C)C1)OCC(=O)N2 (stereo not drawn),i,nt,nt,nt,nt
Cc1noc(/C=C/c2ccco2)c1S(=O)(=O)N1CCC(C(=O)Nc2ccc(F)cc2F)CC1,i,nt,nt,nt,nt
COc1cc2c(cc1OC)C(C)N(C(=O)c1cc3c(C)cc(C)cc3[nH]1)CC2 (stereo not drawn),i,-3,3,16µM*,-3
Cc1ccc(-n2c(=O)c3oc4ccccc4c3n(CC(=O)Nc3ccc(F)c(Cl)c3)c2=O)cc1C,i,nt,nt,nt,nt
CCOC(=O)c1cc(NC(=O)c2ccc(OC)cc2)c(=O)n2c1oc1ccc(Cl)cc12,i,nt,nt,nt,nt
O=C(c1cc(-c2ccncc2)nc2ccccc12)N1CCN(c2ncccn2)CC1,i,nt,-10,23µM*,nt
